Compound activity deposited in PubChem by Broad Institute.
ARNT-TACC3 inh: ARNT/TACC3 interaction disruption. Q9Y6A5. AlphaScreen His-ARNT PAS-B/GST-TACC3 binding, luminescence; TACC3 fragment carries E629A point mutation. inhibition, % at 9.99 µM. actives 0.66% (n = 390,000). AID 623870;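 active = mean inhibition of replicates at least 50% and at least half of replicates each reaching 50%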
C2C12 statin: suppression of simvastatin myotoxicity; C2C12 myotubes + simvastatin, ATP luminescence, 48 h; scaled: DMSO 0, geranylgeraniol control 100; rescue of ATP level, % at 7.49 µM; actives 0.78% (n = 330,000);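 active = mean ATP rescue above about 67%, or every replicate alone reaching that limit, limit read from the data, passing the limit was not always enough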;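 note: myotubes were challenged with 10 µM simvastatin during compound exposure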
PglD DTNB: PglD (C. jejuni) enzyme inhibition | inhibition, % at 12.5 µM | purified PglD enzyme, DTNB colorimetric CoA detection | actives 0.098% (n = 360,000) | AID 602405; in the data active = inhibition above about 16%, passing the limit was not always enough
CFTR F508del cor: correctors of CFTR F508del function in bronchial epithelial cells | CFBE cells, YFP halide quenching; stimulated with forskolin plus potentiator P3; % fluorescence drop versus neutral controls | activity (quench increase), % at 7.58 µM | AID 720511 | actives 0.36% (n = 350,000);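 active = mean added fluorescence quench of at least 8% versus neutral control, with both replicates also reaching 8%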;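 note: cells transiently co-express mutant CFTR-F508del with the halide-sensitive YFP; corrector assay measuring rescue of mutant channel to the surface after 24 h compound exposure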
Hits are given with their value; n = inactive; x = not tested or not shown; ! = not active in a repeat. Shown are actives, neighbours in structure and some others; about 1.4% of the full set was active somewhere.

SMILES | ARNT-TACC3 inh | C2C12 statin | PglD DTNB | CFTR F508del cor
N#C/C(=C\c1ccc(O)cc1)C(=O)O (tested in a mixture with another compound) | n | n | n | 11.1
COc1cc2c(cc1O)C[C@H]1NCCc3cc4c(c-2c31)OCO4 | 52.0 | n | n | n
CCCCCCn1c(O)c(C=Nc2c(C)n(C)n(-c3ccccc3)c2=O)c(=O)[nH]c1=O | n | n | n | x
CCN1[C@@H]2Cn3c(ccc(-c4cccc(OC)c4)c3=O)[C@H]1[C@@H](C(=O)OC)[C@@H]2CO | n | n | n | n
Nc1ccc(Cl)c(Cl)c1 | n | n | n | 12.3
O=c1c2ccccc2nc(-c2ccco2)n1-c1ccccn1 | n | 120.1 | n | x
COC(=O)C1=C(c2ccc(F)cc2OCc2ccccc2)C[C@@H]2CC[C@H]1N2C(=O)NCc1ccc(OC)cc1 | n | 83.9 | n | n
CCCCCn1c(N)c(C(=O)NCCN2CCOCC2)c2nc3ccccc3nc21 | n | n | n | x
COC(=O)C1=C(c2ccc(F)cc2OCc2ccccc2)C[C@@H]2CC[C@H]1N2C(=O)NCc1ccc(Br)cc1 | n | 75.5 | n | n
COc1cc2c(cc1OC)-c1c(OC)c(OC)cc3c1C(C2)N(C)CC3 (stereo unspecified) | n | n | n | n
CC(C)CC#Cc1ccc([C@H]2[C@@H](CO)N3CCCCN(C(=O)Cc4ccccn4)C[C@H]23)cc1 | n | n | n | n
Cc1c(N=Nc2c(O)[nH]c(=S)[nH]c2=O)c(=O)n(-c2ccccc2)n1C | 61.1 | x | n | x
CCn1c(NN=O)nc2ccccc21 | 48.3 | n | n | n
O=C(Cc1cccnc1)N1CCCCN2[C@@H](CO)[C@@H](c3ccc(/C=C/c4ccccc4)cc3)[C@@H]2C1 | n | x | n | n
CC=Cc1ccc2n(c1=O)C[C@H]1[C@H](CO)[C@@H](C(=O)OC)[C@@H]2N1CC1CCCC1 (mixture of isomers) | x | x | x | n
CC1OC(OC2CC(O)C3(CO)C4C(O)CC5(C)C(C6=CC(=O)OC6)CCC5(O)C4CCC3(O)C2)C(O)C(O)C1O (stereo unspecified) | n | n | n | 14.9
CN1C(=O)NC(=O)C2(CCCC2)C1=O | n | n | n | 10.3
COC(=O)[C@H]1[C@H](CO)[C@H]2Cn3c(ccc(/C=C/c4ccccc4)c3=O)[C@@H]1N2CC1CCCC1 | n | n | n | n
CCOc1ccc(-n2c(O)c(N=Nc3c(C)n(C)n(-c4ccccc4)c3=O)c(=O)[nH]c2=O)cc1 | 59.8 | x | n | n
Cc1c(N=Cc2c(O)n(Cc3ccc(F)cc3)c(=O)[nH]c2=O)c(=O)n(-c2ccccc2)n1C | n | n | n | x
O=C(Cc1ccccc1)N1CCCCN2[C@@H](CO)[C@H](c3ccc(-c4ccccc4)cc3)[C@@H]2C1 | n | x | n | n
COC(=O)C1=C(c2ccc(F)cc2OCc2ccccc2)C[C@@H]2CC[C@H]1N2C(=O)NCc1cccc(OC)c1 | n | n | n | n
CC[n+]1c(-c2ccccc2)c2cc(N)ccc2c2ccc(N)cc21 | n | x | x | 10.0
O=C(Cc1ccccc1)N1CCCCN2[C@H](C1)[C@H](c1ccc(C#Cc3ccccc3)cc1)[C@@H]2CO | n | x | n | n
CCn1c(P(C)(=O)O)nc2ccccc21 | n | n | n | x
SMILES | ARNT-TACC3 inh | C2C12 statin | PglD DTNB | CFTR F508del cor
Cc1c(N=Cc2c(O)n(CCc3ccccc3)c(=O)[nH]c2=O)c(=O)n(-c2ccccc2)n1C | n | n | n | x
N#CC(C#N)=Cc1ccc(N2CCOCC2)cc1 | n | n | n | n
CN(C)[C@@H]1C(=O)C(C(N)=O)=C(O)[C@@]2(O)C(=O)C3=C(O)c4c(O)cccc4[C@@](C)(O)C3C[C@@H]12 (stereo partly specified) | n | n | n | n
CCC(COC(=O)c1cc(OC)c(OC)c(OC)c1)(c1ccccc1)N(C)C (stereo unspecified) | n | n | n | 9.0!
CC(=O)OC1(C)CC(C)C(=O)C(C(O)CC2CC(=O)NC(=O)C2)C1 (stereo unspecified) | n | 83.4 | n | n
C[C@@H]1C[C@@H]([C@H](O)CC2CC(=O)NC(=O)C2)C(=O)[C@@H](C)C1 | x | 172.9 | n | n
O=C(Cc1cccnc1)N1CCCCN2[C@H](CO)[C@@H](c3ccc(C#CC4(O)CCCC4)cc3)[C@@H]2C1 | n | n | n | n
CCN1[C@@H]2c3ccc(-c4ccc(OC)cc4)c(=O)n3C[C@H]1[C@H](CO)[C@H]2C(=O)OC | n | n | n | x
N#Cc1cccc(-c2ccc([C@@H]3[C@@H](CO)N4CCCCN(C(=O)Cc5cccnc5)C[C@H]34)cc2)c1 | n | n | n | n
C[C@H]1CCCC(=O)CCC/C=C/c2cc(O)cc(O)c2C(=O)O1 | n | n | n | n
CCC1(C)OC(c2ccccc2)=C/C(=C/C=C2C(=O)NC(=O)NC2=O)O1 (stereo unspecified) | n | x | x | 15.3
C=CCn1c(O)c(N=Nc2c(C)n(C)n(-c3ccccc3)c2=O)c(=O)[nH]c1=S | 62.8 | x | n | x
COC(=O)[C@@H]1[C@@H](CO)[C@@H]2Cn3c(ccc(C4=CCCCC4)c3=O)[C@H]1N2C(=O)Cc1ccccn1 | n | n | n | n
COc1cc2c(cc1OC)-c1c3c(cc4c1[C@@H](C2)N(C)CC4)OCO3 | 35.3 | n | n | n
CCCNC(=O)[C@H]1[C@H](CO)[C@H]2Cn3c(cccc3=O)[C@H]2N1C | n | n | n | x
C[C@H]1CN([C@@H](C)CO)C(=O)c2c(c3ccccc3n2C)-c2ccccc2CO[C@@H]1CN(C)C(=O)Oc1ccccc1 | x | x | x | n
COC(=O)[C@@H]1[C@@H](CO)[C@@H]2Cn3c(ccc(-c4ccncc4)c3=O)[C@H]1N2S(=O)(=O)c1ccccc1C | n | n | n | n
CCCCC1(CN2CCCC2=O)C(=O)NC(=O)NC1=O | x | 106.4 | n | x
C[C@H]1CCC/C=C/[C@@H]2C[C@H](O)C[C@H]2[C@H](O)/C=C/C(=O)O1 | n | n | n | 15.8!
CCCCCCn1c(N)c(C(=O)NCCN2CCOCC2)c2nc3ccccc3nc21 | n | 111.8 | n | x
CC=Cc1ccc2n(c1=O)C[C@H]1[C@H](CO)[C@@H](C(=O)OC)[C@@H]2N1C(=O)CC (mixture of isomers) | n | n | n | x
Cc1ccc(N)cc1Cl | x | n | n | n
CCc1nc2ccccc2c(=O)n1-c1ccc2ccccc2c1 | x | 122.5 | n | x
CN(C)[C@@H]1C(=O)C(C(N)=O)=C(O)[C@@]2(O)C(=O)C3=C(O)c4c(O)cccc4[C@@](C)(O)[C@H]3[C@H](O)[C@@H]12 | 51.6! | n | n | n
O=C(CN1CCN(Cc2ccc(Cl)cc2)C1=O)N1CCC2(CC1)OCCO2 | n | 86.8 | n | x
CCCN1[C@@H]2c3ccc(-c4ccccc4)c(=O)n3C[C@H]1[C@H](CO)[C@H]2C(=O)OC | n | n | n | n
COC(=O)C1=C(c2ccc(OC(F)(F)F)cc2)C[C@@H]2CC[C@H]1N2C(=O)NCCOc1ccc(OC)cc1 | n | 128.2 | n | n
O=C(Cc1ccccc1)N1CCCCN2[C@H](C1)[C@@H](c1ccc(C#Cc3ccccc3)cc1)[C@@H]2CO | x | x | n | n
